This note sets out measurements from PubChem BioAssay (NCI).

Compounds without any hit were thinned out: in the full panel of roughly 79,000, 15% have a hit. Unmarked numbers belong to inactive results. Calls of active or inactive are those of the source. Cut-off read from the data, not from the text of the source: active = growth inhibition above about 70%; inactive = the rest.

A short description of assay [1]: NCI Yeast Anticancer Drug Screen. Data for the rad50 strain (AID 155).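 Note: 0% = growth of vehicle-only cultures of the same strain.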 As to conditions: S. cerevisiae rad50 strain growth inhibition; at 50.0 µM; stronger effect = higher value. An outline of the steps: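 DNA repair mutant yeast, compound exposure, growth read-out; inhibition is taken relative to vehicle.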
Assay [2] in a line: NCI Yeast Anticancer Drug Screen. Data for the mec2-1 strain (AID 157). Particulars: S. cerevisiae mec2-1 strain, at 50.0 µM, stronger effect = higher value. Summed up:
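Test agents were screened against the mec2-1 yeast strain, with defined DNA repair or cell cycle alteration. Growth was scored as inhibition against vehicle-only controls.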

Assay [3] in a line: NCI Yeast Anticancer Drug Screen. Data for the sgs1 mgt1 strain (AID 161).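 Note: 0% = growth of cultures given vehicle only.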 Particulars: S. cerevisiae sgs1 mgt1 strain, at 50.0 µM, stronger effect = higher value. An outline of the steps:
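Mutant yeast exposed to compound; growth scored against vehicle-only wells.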

A short description of assay [4]: NCI Yeast Anticancer Drug Screen. Data for the cln2 rad14 strain (AID 165).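 Note: 0% = growth equal to vehicle treated cultures.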 Particulars: S. cerevisiae cln2 rad14 strain, at 50.0 µM, stronger effect = higher value. Summed up: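 Growth of compound-exposed yeast (cln2 rad14 genotype) measured and expressed as inhibition relative to vehicle.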
Assay [5] in a line: NCI Yeast Anticancer Drug Screen. Data for the bub3 strain (AID 167). Particulars: S. cerevisiae bub3 mutant strain, at 50.0 µM, stronger effect = higher value. Summed up:
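In this screen, a yeast mutant lacking normal mitotic checkpoint function is challenged with compound. Relative growth versus vehicle gives the inhibition value.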

The nature of assay [6]: NCI Yeast Anticancer Drug Screen. Data for the mlh1 rad18 strain (AID 175). As to conditions: S. cerevisiae mlh1 rad18 strain growth inhibition; at 50.0 µM; stronger effect = higher value. An outline of the steps: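 In this whole-cell yeast screen, a strain with altered DNA damage repair is challenged with compound, and its growth is measured against matched vehicle-treated controls.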

As for `c1csc(C2=NCCC2)c1`, the growth inhibition in assay [1] is 0.35%; in assay [2], -6.65%; in assay [3] it was 6.35%; in assay [4], 36.5%; in assay [5], 31.6%; in assay [6] it was 3.3%.
Consider `c1ccc2nn(C3CCCCO3)nc2c1` (stereo unspecified), for which the growth inhibition in assay [1] was -8.05%; in assay [2], -9.85%; in assay [3], -25.9%; in assay [4], -18.1%; in assay [5] it was 5.65%; in assay [6], -54.6%.
Consider `CC1=C(C)CC2(CC1)C(=O)C1(CCC(C)=C(C)C1)C2=O` (stereo unspecified), for which the growth inhibition in assay [1] was 25.2%; in assay [2] it was 0.7%; in assay [3] it was -2.8%; in assay [4], 14.1%; in assay [5] it was 17%; in assay [6], 15.6%.
For the molecule `CC(O)COc1ccc(Cl)cc1Cl` (stereo unspecified), the growth inhibition in assay [1] was 27.1%; in assay [2] it was -10.2%; in assay [3], 45.6%; in assay [4] it was 9.6%; in assay [5], 8.35%; in assay [6], 26.6%.
Take `N#C/C=C\c1ccc(F)cc1`: the growth inhibition is 27.1% in assay [1]; 9.7% in assay [2]; 17.1% in assay [3]; 3.35% in assay [4]; 10.8% in assay [5]; 12.2% in assay [6].
As for `CC(C)c1ccc2c(c1)CCC1C(C)(C)[C@@H](O)CC[C@]21C` (stereo partly specified), the growth inhibition in assay [1] is -15.3%; in assay [2], -40.1%; in assay [3], -23.2%; in assay [4], 19.4%; in assay [5], -32.6%; in assay [6] it was -22.3%.
For the molecule `O=C(O)CNc1ccccc1.[Cu+2]`, the growth inhibition in assay [1] was -38.5%; in assay [2], -28.1%; in assay [3], -51.5%; in assay [4], 6.95%; in assay [5] it was -35.9%; in assay [6], -15.8%.
In the case of `CC1(C)C2CCC(I)(C2)C1I` (stereo unspecified), the growth inhibition is 10.9% in assay [1]; 0.45% in assay [2]; -17.3% in assay [3]; -15.8% in assay [4]; 1.55% in assay [5]; 10.3% in assay [6].
With `CC(C)(O)CCC(O)C(C)(O)C1CCC2(O)C3=CC(=O)C4(O)CC(O)C(O)CC4(C)C3CCC12C` (stereo unspecified) (tested in a mixture with another compound), the growth inhibition in assay [1] was -5.3%; in assay [2] it was -17.9%; in assay [3] it was 6.15%; in assay [4], -12.2%; in assay [5] it was -17.4%; in assay [6], -47.7%.
As to `CCOC(=O)CCCC(=O)N(CC(=O)OCC)Cc1ccccc1`, the growth inhibition is 2.6% in assay [1]; 12.1% in assay [2]; 13.2% in assay [3]; -4.9% in assay [4]; 5% in assay [5]; -5.85% in assay [6].
`CN(C)CCC1(C2=CCCC2)CC/C(=C\c2ccccc2)C1=O` (stereo unspecified): the growth inhibition in assay [1] was 16.9%; in assay [2], -17.8%; in assay [3], -5.6%; in assay [4] it was 14.7%; in assay [5], -45.6%; in assay [6], 2.5%.
As for `S=c1c2ccccc2c(=S)n2n1CC=CC2`, the growth inhibition in assay [1] is 7.6%; in assay [2], 6.95%; in assay [3] it was 2.3%; in assay [4], 0%; in assay [5] it was 16.8%; in assay [6], 15.7%.
As for `CC(C)c1sc([S-])n[n+]1-c1ccccc1`, the growth inhibition in assay [1] was 10.2%; in assay [2], -0.65%; in assay [3], -9.5%; in assay [4], -15.4%; in assay [5], -4.3%; in assay [6], 7%.
For the molecule `CCCN(C(=O)c1ccccc1)C(C#N)c1ccc(C(C#N)N(CCC)C(=O)c2ccccc2)cc1` (stereo unspecified), the growth inhibition was 7% in assay [1]; 1.2% in assay [2]; -24.4% in assay [3]; -10.9% in assay [4]; -11.8% in assay [5]; -32.5% in assay [6].
For `O=C1C2=C(CCCC2)Nc2cccc3ncn1c23`, the growth inhibition in assay [1] is -25.9%; in assay [2], -39%; in assay [3] it was -56.8%; in assay [4], -20.4%; in assay [5] it was -38.4%; in assay [6] it was -40.2%.
On to `C[n+]1cccc(C(=O)O)c1`, for which the growth inhibition is 5.25% in assay [1]; 2.75% in assay [2]; 8.65% in assay [3]; -9.05% in assay [4]; 17.8% in assay [5]; 10.1% in assay [6].
For the molecule `C=C(COC(=O)C(C)C)[C@H]1Oc2ccc(C(C)=O)cc2[C@@H]1OC(=O)C(C)C`, the growth inhibition in assay [1] was -11.5%; in assay [2], -3.9%; in assay [3], -15.9%; in assay [4], -9.55%; in assay [5] it was 0.45%; in assay [6] it was -23.1%.
As for `CCOC(=O)C(CCCOC1CCCCO1)(C(=O)OCC)c1ccccc1` (stereo unspecified), the growth inhibition in assay [1] was 21.4%; in assay [2], -0.1%; in assay [3], -15.2%; in assay [4], 14.4%; in assay [5] it was 8.8%; in assay [6] it was -5%.
Turning to `NC1CC(=O)C(CC2C(=O)CC(N)CC2=O)C(=O)C1` (stereo unspecified), the growth inhibition in assay [1] is -1.3%; in assay [2], 0.05%; in assay [3], 3.35%; in assay [4] it was -1.8%; in assay [5] it was -1.15%; in assay [6], -3.65%.
In the case of `N#CC1(C(N)=O)OC1c1ccccc1Cl` (stereo unspecified), the growth inhibition in assay [1] is -3.1%; in assay [2] it was -18.1%; in assay [3], 1.3%; in assay [4], -37.3%; in assay [5], -7.1%; in assay [6], -16.9%.
Take `COC1(OC)C[C@H](C)[C@@]23O[C@]24c2cc(O)c5c(c2N[C@H]3C#C/C=C\C#C[C@]14O)C(=O)c1ccccc1C5=O`: the growth inhibition is 87.7% (active) in assay [1]; 87.2% (active) in assay [2]; 88.8% (active) in assay [3]; 88% (active) in assay [4]; 89.3% (active) in assay [5]; 90.8% (active) in assay [6].
